Laboratory results taken from PubChem BioAssay (EPA / NIEHS).
The source made the active and inactive calls. The calls were made as follows: active = hit-call score of the fitted dose curve at least 0.9, where 1 is the maximum; inactive = score below 0.9.

Assay: BSK_SAg_Proliferation: Cell Proliferation Assessment in the BioMAP Diversity Plus: SAg Assay (AID 2283095)
Details: primary human HUVEC with PBMC
Procedure: BSK_SAg is a cell-based, multiplexed-readout assay that uses umbilical vein endothelium and peripheral blood mononuclear cells, a human vascular primary cell co-culture, with measurements taken at 24 hours after chemical dosing in a 96-well plate.BSK_SAg_Proliferation is an assay component in the BSK_SAg assay. It measures protein content, a form of viability reporter, as detected with absorbance signals by Sulforhodamine staining technology. Data from the assay component BSK_SAg_Proliferation was analyzed into 1 assay endpoint. This assay endpoint, BSK_SAg_Proliferation, was analyzed with bidirectional fitting relative to DMSO as the negative control and baseline of activity. Using a type of viability reporter, measures of total protein for gain or loss-of-signal activity can be used to understand the viability at the cellular-level. Furthermore, this assay endpoint can be referred to as a secondary readout, because this assay has produced multiple assay endpoints where this one serves a viability function. To generalize the intended target to other relatable targets, this assay endpoint is annotated to the cell cycle intended target family, where the subfamily is proliferation.
The levels of cell surface (or secreted, indicated by the prefix "s") biomarker endpoints were measured by ELISA. Overt cytotoxicity to cells in confluent adherent cultures (all systems other than the BT system) was assessed by measuring total protein levels using sulforhodamine B (SRB) staining in parallel cultures at the time of biomarker measurements, indicated as SRB endpoints. For proliferation assays for adherent cell types, individual cell types are cultured at sub-confluence and relative cell numbers quantified by SRB staining at time points optimized for each system (48 h: 3C and CASM3C systems; 72 h: BT and HDF3CGF systems; 96 h: SAg system). SRB was performed by staining cells with 0.1% SRB after fixation with 10% TCA and reading wells at 560 nm.Viability and proliferation of PBMC (T cells) was quantified by Alamar Blue reduction for the SAg and BT systems. For PBMC viability (referred to as PBMC Cytotoxicity within the assay endpoint names), cells were plated (75,000/well in a 96-well plate) and then chemical samples added for 1 h before addition of activators, SEB and TSST-1 (20 ng/mL final concentration each). Cells were incubated for 90 h. Then, Alamar Blue (20 uL/well) (Invitrogen, Cat DAL1100) was added for 6 h, and the plates were read with a fluorescence microplate reader at 546/580 nm (excitation/emission). For PBMC proliferation, cells were plated and activated as above but incubated for only 16 h prior to addition of Alamar Blue. Plates were read after 6 h.

Which outcome does the source give for `C/C=C/c1ccc(OC)cc1` here?
The outcome was “inactive”.

With `Nc1nc(=S)c2[nH]cnc2[nH]1` as the molecule, how does the AC50 read?
Its AC50 is 13.5 µM (active).

For `O=Cc1ccccc1C=O`, which outcome is on record?
Its outcome is “inactive”.

Which outcome does the source give for `CC(=O)OCC(COC(C)=O)OC(C)=O` here?
Its outcome is “inactive”.

Which outcome does the source give for `S=c1[nH]c2ccccc2s1` here?
The outcome was “inactive”.

For `Cn1cnc2c1c(=O)[nH]c(=O)n2C`, which outcome is on record?
Its outcome is “inactive”.

Which outcome does the source give for `OCC(O)CO` here?
The outcome was “inactive”.

For `CSc1ccc(Oc2ccc(S(N)(=O)=O)cc2CN(C)C)cc1C`, which AC50 is on record?
The AC50 was 23.3 µM (active).

With `CC(C)c1cccc(C(C)C)c1NC(=O)NS(=O)(=O)c1cc(C(C)(C)O)co1` as the molecule, how does the outcome read?
The outcome was “inactive”.

For `CCOCCOCCO`, which outcome is on record?
Its outcome is “inactive”.

Which outcome does the source give for `CC(C)COC(=O)CCCCC(=O)OCC(C)C` here?
Its outcome is “inactive”.

With `C=CCc1ccc(OC)c(OC)c1` as the molecule, how does the outcome read?
The outcome was “inactive”.

For `CO[C@@H]1COCC[C@@H]1N[C@@H]1CC[C@@](C(=O)N2CCc3ncc(C(F)(F)F)cc3C2)(C(C)C)C1`, which outcome is on record?
The outcome was “inactive”.

Which AC50 does the source give for `CN(C)C(=O)NC1(c2ccccc2)CCN(CCC[C@]2(c3ccc(Cl)c(Cl)c3)CCCN(C(=O)c3ccccc3)C2)CC1` here?
The AC50 was 7.39 µM (active).

Which outcome does the source give for `c1ccc2occc2c1` here?
Its outcome is “inactive”.

With `O=C(O)c1cccnc1` as the molecule, how does the outcome read?
The outcome was “inactive”.

For `NC=O`, which outcome is on record?
The outcome was “inactive”.

For `NC1CCCCC1`, which outcome is on record?
The outcome was “inactive”.

For `Cc1c(C)c2c(c(C)c1O)CCC(C)(COc1ccc(CC3SC(=O)NC3=O)cc1)O2` (stereo not given), which AC50 is on record?
The AC50 was 14.1 µM (active).

With `COC(=O)CCCC(=O)OC` as the molecule, how does the outcome read?
Its outcome is “inactive”.

With `O=C1NC(=O)C(c2ccccc2)(c2ccccc2)N1` as the molecule, how does the outcome read?
Its outcome is “inactive”.

With `COC(=O)CCC(=O)OC` as the molecule, how does the outcome read?
The outcome was “inactive”.

For `O=C(O)c1[nH]n(-c2ccc(S(=O)(=O)O)cc2)c(=O)c1N=Nc1ccc(S(=O)(=O)O)cc1`, which outcome is on record?
Its outcome is “inactive”.

For `CCC(C)N(C)C(=O)c1cc2ccccc2c(-c2ccccc2Cl)n1` (stereo not given), which outcome is on record?
Its outcome is “inactive”.

Which outcome does the source give for `CCCCCCCCCCCCCCCCO` here?
Its outcome is “inactive”.

For `NC(=Nc1ccccc1)Nc1ccccc1`, which outcome is on record?
Its outcome is “inactive”.

Which AC50 does the source give for `COc1ccc(C(=O)Nc2nc3ccccc3c(NCc3ccccc3)c2C#N)cc1` here?
Its AC50 is 6.22 µM (active).

For `CCCCCCC(C=O)=Cc1ccccc1`, which AC50 is on record?
Its AC50 is 34.9 µM (active).

For `CC(=O)O`, which outcome is on record?
Its outcome is “inactive”.

For `O=C1c2c(O)cccc2Cc2cccc(O)c21`, which outcome is on record?
The outcome was “inactive”.

For `CCCC(=O)O`, which AC50 is on record?
Its AC50 is 33.7 µM (active).

Which outcome does the source give for `CCCCCCCCCCCCCCOS(=O)(=O)O` here?
The outcome was “inactive”.

With `CCCCC(CC)COC(=O)CCCCCCCC(=O)OCC(CC)CCCC` (stereo not given) as the molecule, how does the outcome read?
The outcome was “inactive”.

With `Cc1ccc(C(C)(C)C)c(O)c1` as the molecule, how does the outcome read?
Its outcome is “inactive”.

With `CCCCOC(=O)CCCCC(=O)OCCCC` as the molecule, how does the outcome read?
Its outcome is “inactive”.

Which AC50 does the source give for `CCCCC(CC)COP(=O)(OCC(CC)CCCC)OCC(CC)CCCC` (stereo not given) here?
Its AC50 is 5.3 µM (active).

For `Cc1occc(=O)c1O`, which outcome is on record?
The outcome was “inactive”.

For `C=CCCCCCCCCCCCC`, which outcome is on record?
The outcome was “inactive”.

For `Cc1ccc(-c2cc(C(F)(F)F)nn2-c2ccc(S(N)(=O)=O)cc2)cc1`, which AC50 is on record?
The AC50 was 23 µM (active).

Which outcome does the source give for `CC(N)=O` here?
The outcome was “inactive”.
